In PubChem BioAssay AID485364 (National Center for Advancing Translational Sciences (NCATS), 2010):
Among all 360,000 compounds or so, about 11,000 (3.1%) were called active. Where a call stands in place of a potency, no number is given. Not shown: some 4% with an inconclusive outcome. Calls come from the whole dose curve; as a rule, active = well fitted inhibition curve with a large enough effect; inconclusive = small, poorly fitted or top-dose-only effect; inactive = no such curve, though single readings can be large or run the other way. The full list was thinned out, with actives kept by preference.

biological target: Schistosoma mansoni thioredoxin glutathione reductase (TGR) (UniProt Q962Y6); assay: qHTS Assay for the Inhibitors of Schistosoma Mansoni Peroxiredoxins; settings: purified TGR, DTNB reduction, TNB absorbance 405 nm; series mostly up to 114 µM; note: nearly all actives have a fitted effect of over 60% in size
Method in brief: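 TGR 20 nM + NADPH 100 uM (dispensed conc.), cpd preinc 15 min RT; start with NADPH (500 uM addition) then DTNB (15 mM addition). Kinetic TNB absorbance, 405 nm filter. Four-parameter Hill fit across titration.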
Potency is the fitted concentration of half-maximal effect.

SMILES	Potency
Cc1ccc(OCC(=O)Nc2ccccc2C(=O)NC2CC2)cc1	inactive
Cc1ccccc1N1C(=O)C2ON(c3ccccc3)C(c3ccncc3)C2C1=O (stereo unspecified)	44.7 µM (active)
CCOC(=O)CN(C)Cc1c[nH]c2ccccc12	35.5 µM (active)
Cc1cc(=O)n2[nH]c(-c3cccc(Cl)c3)cc2n1	inactive
Clc1cccc(-c2nc3nc4ccccc4nc3n2Cc2ccco2)c1	17.8 µM (active)
CN1CCN(S(=O)(=O)c2ccc(N3CCN(c4ccccc4O)CC3)c([N+](=O)[O-])c2)CC1	inactive
COc1ccc(S(=O)(=O)NC(CC(=O)NCc2ccccc2OC)c2ccco2)cc1 (stereo unspecified)	inactive
COc1ccc(S(=O)(=O)N(CC(=O)NCc2ccco2)c2ccc(F)cc2)cc1	inactive
Cc1cccc(NC(=O)CSc2nc3c([nH]c4ccccc43)c(=O)n2-c2cc(C)cc(C)c2)c1	inactive
Cc1nc2c(c(C)nn2-c2ccccc2)c(C)c1CCC(=O)NCCc1ccc(Cl)cc1	inactive
COC(=O)CCNc1ccc2c(c1)OCCO2	inactive
CC(=O)OC1=C(C(C)=O)N(Cc2ccccc2)S(=O)(=O)c2ccccc21	inactive
COc1ccc(C)cc1NC(=O)CN1c2cccc3cccc(c23)S1(=O)=O	inactive
Cc1ccccc1OCc1nc2c3cnn(-c4ccccc4F)c3ncn2n1	inactive
Cc1c(Cl)cnc(NC(=O)COC(=O)c2ccc(S(=O)(=O)NCc3ccco3)cc2)c1Cl	28.2 µM (active)
O=C(Nc1ccc2oc(-c3ccc(O)c(Br)c3)nc2c1)c1cc2ccccc2o1	inactive
Cc1ccc(NC(=O)O/N=C/c2cccc([N+](=O)[O-])c2)cc1	inactive
O=C1CC(Sc2ncn[nH]2)C(=O)N1c1ccccc1 (stereo unspecified)	0.501 µM (active)
CCCCN(C(=O)c1nn(C)c(=O)c2ccccc12)c1c(N)n(CCC)c(=O)[nH]c1=O	inactive
Cc1ccc(NC(=O)C(=O)NCC(c2cccnc2)N2CCOCC2)cc1 (stereo unspecified)	inactive
COc1ccc(C)cc1NC(=S)N1CCOCC1	17.8 µM (active)

SMILES	Potency
O=C(Nc1nc(-c2ccco2)c(-c2ccco2)s1)c1ccco1	7.94 µM (active)
COc1ccccc1NC(=O)c1c(Br)cnn1C	inactive
CCc1ccccc1N(C)C(=O)C1CCCN(c2ncnc3onc(-c4ccc(F)cc4)c23)C1 (stereo unspecified)	inactive
COc1ccc(C2C(=O)N(C3CCCCCC3)CC(=O)N2CCc2ccc(Cl)cc2)cc1OC (stereo unspecified)	inactive
O=C(/C=C/c1ccccc1)Nc1cc(-c2nc3cc(Cl)ccc3o2)ccc1Cl	inactive
Cc1cccc(OCCSc2nc3ccc(NC(=O)COc4ccccc4C)cc3s2)c1	inactive
CCCn1c2ccccc2c2cnn(CC(=O)N(C)c3ccccc3CC)c(=O)c21	inactive
COc1ccc(-c2nc3ccc(C(=O)NCc4ccc(C)cc4)cc3nc2-c2ccc(OC)cc2)cc1	inactive
O=c1[nH]c2ccccc2n2c(-c3ccccc3)nnc12	0.1 µM (active)
O=C(NCCCO)C(=O)Nc1c2c(nn1-c1ccccc1)CSC2	inactive
COc1ccc(CNC(=O)CS(=O)Cc2nc(-c3cccc(C)c3)oc2C)cc1 (stereo unspecified)	inactive
COc1ccc(C(CCN(Cc2ccc(OC)c(OC)c2)C(=O)CCl)c2ccccc2)cc1 (stereo unspecified)	8.91 µM (active)
CCOc1ccc(N(CC)C(=O)c2noc3c2COc2ccc(C)cc2-3)cc1	inactive
O=C(NC1CCCC1)c1cc(-c2ccccc2)on1	inactive
CC(C)(C)C1C/C(=C/c2ccco2)C(=O)/C(=C/c2ccco2)C1 (stereo unspecified)	39.8 µM (active)
COc1ccc(NC(=O)C2CCCN(S(=O)(=O)c3cccc4nonc34)C2)cc1Cl (stereo unspecified)	inactive
CCOC(=O)C(=CNNc1ccsc1C(=O)OC)C(=O)OCC	20 µM (active)
C=CCc1c(C)nc2cc(-c3ccccc3)[nH]n2c1=O	inactive
CCOc1cc(C(=O)Nc2nnc3n2CCS3)cc(OCC)c1OCC	inactive
COc1ccc(S(=O)(=O)NCCCCOc2ccc(Cl)cc2)cc1	inactive
CCc1ccc(NC(=O)CCS(=O)(=O)c2cc3c(cc2Cl)NC(=O)CO3)cc1	inactive

SMILES	Potency
CCC1CCCCN1C(=O)Nc1cccc(NC(=O)N2CCCCC2CC)c1 (stereo unspecified)	39.8 µM (active)
CC(=O)C1=C(C)NC(=O)NC1c1ccc2c(c1)OCO2 (stereo unspecified)	inactive
O=C(CNC(=O)Cc1ccccc1)N=Nc1c(O)[nH]c2ccc(Br)cc12	inactive
CCc1cccc(C)c1NC(=O)CSc1nnc(-c2ccco2)n1N	inactive
CCOc1ccc(C(=O)c2cn(Cc3ccc(F)cc3)c3ccc(F)cc3c2=O)cc1	inactive
Cc1cc(S(=O)(=O)Nc2ccc(C(=O)NCC(c3ccco3)N3CCCC3)cc2)ccc1F (stereo unspecified)	inactive
Cc1ccc(CCNC(=O)C2CCN(c3nnc(-n4cccc4CNc4ccc(C)cc4)s3)CC2)cc1	inactive
COc1ccc(/C=C(/NC(=O)c2ccccc2)C(=O)Nc2cccc(C(=O)O)c2)cc1	inactive
CCCCn1c(N)c(N(CC)C(=O)c2ccc(N(C)S(=O)(=O)c3ccc(C)cc3)cc2)c(=O)[nH]c1=O	inactive
Cc1ccccc1-n1c(=O)c2ccccc2n(Cc2ccc(F)cc2)c1=O	inactive
COc1cccc(CSc2nc3nc(C)cc(C)n3n2)c1	inactive
Fc1ccccc1C(c1nnnn1Cc1ccc2c(c1)OCO2)N1CCN(Cc2ccccc2)CC1 (stereo unspecified)	inactive
O=C(CNC(=O)c1ccccc1)NCC(=O)OCC(=O)c1ccccc1	inactive
COC(=O)c1cc(C)sc1NC(=O)CC1Nc2ccccc2NC1=O (stereo unspecified)	inactive
Cc1c2cnn(-c3ccccc3)c(=O)c2c(C)n1C(C)C(=O)Nc1ccc(Br)cc1F (stereo unspecified)	inactive
COc1ccc(CC(=O)NCCc2sc3nc(-c4ccc(OC)cc4)nn3c2C)cc1	inactive
CCOc1cccc(CC(=O)N2CCc3c([nH]c4ccccc34)C2c2ccc(OC)cc2)c1OCC (stereo unspecified)	inactive
Cc1ccc2c(c1)-c1c(cnn1CC(=O)Nc1ccccc1C#N)CO2	inactive
CCC1(C)CC(=O)c2c(ccc3oc(C(=O)Nc4ccc(C(C)=O)cc4)c(C)c23)O1 (stereo unspecified)	inactive
